Assay results: PubChem BioAssay AID493054 (Broad Institute, 2011)
Measured potencies and affinities stand elsewhere. Activity calls are given as the source filed them.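 How the source made its calls: active means viability loss with fitted half-maximal dose at most ten times the highest valid dose tested; inconclusive means flat viability loss between 30 and 70%, or poor curve fit; inactive means the rest, including flat curves or rising signal.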

Test: BJeH cell viability loss – BJeH cells, dry powder, counter-screen for Ras selective lethality project, dose response (AID 493054)
Settings: BJeH fibroblasts viability, Alamar Blue fluorescence, 48 h; series mostly up to 45 µM

Which outcome does the source give for `CCC(=O)N(c1ccc(OC)c(Cl)c1)C(C(=O)NCCc1ccccc1)c1cccs1` (centres undefined) here?
The outcome was “inactive”.

For `COc1ccc(N(C(=O)CO)C(C(=O)NCCc2ccccc2)c2cccs2)cc1Cl` (centres undefined), which outcome is on record?
The outcome was “inactive”.

With `COCC(=O)N(c1ccc(OC)c(Cl)c1)C(C(=O)NCCc1ccccc1)c1cccs1` (centres undefined) as the molecule, how does the outcome read?
The outcome was “inactive”.

For `O=C(c1[nH]ncc1[N+](=O)[O-])N1CCN(C(c2ccccc2)c2ccccc2)CC1`, which outcome is on record?
Its outcome is “inactive”.
